Laboratory results from PubChem BioAssay (EPA / NIEHS).
Results filed as inconclusive are left out. Calls of active or inactive are those of the source. The calls were made as follows, unless noted: active = hit-call score of the fitted dose curve at least 0.9, where 1 is the maximum; inactive = score below 0.9.

Experiments:
[1] = TAMU_HCS_1.5hr_SingleDonor1434_Cytotoxicity: Cytotoxicity Assessment using High-content Screening (HCS) Fluorescent Imaging for the Texas A&M University (TAMU) 1.5-hr Human Induced Pluripotent Stem Cell (iPSC)-derived Cardiotoxicity Assay (AID 2284234; active = hit-call score of the fitted dose curve at least 0.9, where 1 is the maximum)
Method in brief: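 Human iPSC-derived cardiomyocytes dosed at 0.2, 1, 10, 100 uM final (0.5% DMSO) for 90 min at 37 C. Hoechst 33342-stained nuclei counted by 10x high-content imaging; POD is EC10, a 10% drop in total cell count versus DMSO.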

[2] = TAMU_PeakParms_SingleDonor1434_QT: Texas A&M University (TAMU) 1.5-hr Human Induced Pluripotent Stem Cell (iPSC)-derived Cardiomyocytes Calcium (Ca+2) Flux Assay for Cardiotoxicity: QT (decay-rise ratio) (AID 2284235; active = hit-call score of the fitted dose curve at least 0.9, where 1 is the maximum)
Method in brief: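 iPSC-derived cardiomyocytes (single donor 1434) dosed at 0.2, 1, 10, 100 uM final in 0.5% DMSO, 90 min at 37C. Ca2+ flux fluorescence decay/rise ratio; EC05 (5% increase versus DMSO) as POD, excluding beat-arrest and severe-notch data.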

[3] = CCTE_Mundy_HCI_Cortical_NOG_BPCount: CCTE's Neurite Outgrowth Assay in rat cortical cells for Branch Point Count, Mundy Lab (AID 2284237)
Method in brief: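 Measured 50.33 h after dosing, this morphology endpoint uses rat primary cortical cultures labelled for betaIII-tubulin. Branch points are quantified by high-content imaging, with DMSO as negative control and baseline.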

[4] = CCTE_Mundy_HCI_hNP1_Casp3_7: CCTE's Caspase-Glo 3/7 Assay in human neuroprogenitor cells for Apoptosis, Mundy Lab (AID 2284240)
Method in brief: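 Neuroepithelial-lineage stem cells from WA09 embryonic cells were treated with chemicals after 40–44 h of culture. Twenty-four hours later, caspase-3/7 activation was detected luminescently after a 30 min room-temperature reagent step, with DMSO as baseline.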

[5] = CCTE_Mundy_HCI_Cortical_Synap_Neur_Matur_NeuronCount: CCTE's Synaptogenesis and Neurite Maturation Assay in rat cortical cells for Neuron Count, Mundy Lab (AID 2284242; active = hit-call score of the fitted dose curve at least 0.9, where 1 is the maximum;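 as to AC50: neuron number from Hoechst nuclei and MAP2 staining by high-content imaging; hits reduce neuron count versus DMSO baseline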)
Method in brief: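 Rat primary cortical cells received AraC at DIV 5 to arrest glia, then were dosed with chemicals at DIV 7 through DIV 12. Fixed cells were stained for nuclei, MAP2 and synaptophysin, and neurons were counted by high-content imaging relative to DMSO.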

[6] = IUF_NPC2c_oligodendrocyte_migration_120hr: Leibniz Research Institute for Environmental Medicine (IUF) 120-hour Neural Progenitor Cell Migration Assay for Oligodendrocyte Migration (NPC2c) (AID 2284297);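 also: O4-positive oligodendrocyte migration distance divided by radial glia migration distance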
Method in brief: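 Using fetal brain neural progenitor spheres differentiating in N2 medium at 37C, compounds were present for 120 h. Oligodendrocyte migration distance, normalized to radial glia migration, was measured from imaged O4 staining.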

[7] = IUF_NPC2a_radial_glia_migration_120hr: Leibniz Research Institute for Environmental Medicine (IUF) 120-hour Neural Progenitor Cell Migration Assay for Radial Glia Migration (NPC2a) (AID 2284298)
Method in brief: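 Exposure of 0.3 mm primary hNPC spheres runs day 0 to 120 h with a half-volume medium change at day 3. Fixed cells get Hoechst staining; high-content analysis of nuclear positions yields radial glia migration distance per well, compared against DMSO controls.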

[8] = IUF_NPC2a_radial_glia_migration_72hr: Leibniz Research Institute for Environmental Medicine (IUF) 72-hour Neural Progenitor Cell Migration Assay for Radial Glia Migration (NPC2a) (AID 2284299)
Method in brief: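 Human fetal cortex (GW 16-19) neural progenitor spheres, 0.3 mm, plated on poly-D-lysine/laminin in N2 differentiation medium with compound from day 0. Radial glia migration distance (um, sphere core edge to migration edge) measured manually in four directions on 72 h brightfield images; well mean used.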

[9] = CCTE_Mundy_HCI_hNP1_CellTiter: CCTE's Cell Titer-Glo 2 Assay in human neuroprogenitor cells for Viability, Mundy Lab (AID 2284241; active = hit-call score of the fitted dose curve at least 0.9, where 1 is the maximum;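 as to AC50: a hit is a drop in ATP luminescence versus DMSO meaning reduced viability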)
Method in brief: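 Measures ATP content in human neural progenitors derived from WA09 embryonic cells. Read-out at 26.5 hours after dosing, with DMSO serving as the negative control and baseline.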

[10] = UKN2_HCS_IMR90_cell_viability: Viability Assessment in the University of Konstanz (UKN) Leist Lab Neural Crest Cell Migration Assay in human induced IMR90 Pluripotent Stem Cells (UKN2) (AID 2284233);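 also: viability of neural crest cells differentiated from IMR90 iPSC measured by calcein-AM fluorescence imaging; cells exposed to compound for 24 h after a 24 h migration phase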
Method in brief: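 iPSC-derived (IMR90) neural crest cells seeded around silicone stoppers on PLO/laminin/fibronectin; after 24 h migration in N2-S with EGF/FGF, chemical added for 24 h. Calcein-AM/Hoechst stained 30 min, high-content imaged; bidirectional fit versus DMSO.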

Measured: AC50

COC(=O)[C@H]1[C@H]2C[C@@H]3c4[nH]c5cc(OC)ccc5c4CCN3C[C@H]2C[C@@H](OC(=O)c2cc(OC)c(OC)c(OC)c2)[C@@H]1OC
inactive: [1] | [2]

CC(=O)CC(c1ccccc1)c1c(O)c2ccccc2oc1=O (configuration not stated)
inactive: [3] | [4] | [5] | [6] | [7] | [8]

OCC(O)CO
inactive: [3] | [4] | [9] | [6] | [7] | [8]

O=C1NC(=O)C(c2ccccc2)(c2ccccc2)N1
inactive: [10] | [4] | [5] | [6] | [7] | [8]

Cc1occc(=O)c1O
inactive: [1] | [2]

O=C(O)CC(O)(CC(=O)O)C(=O)O
inactive: [1] | [2]

CN(C)CCCN1c2ccccc2Sc2ccc(Cl)cc21
active: [10] 14.3 µM | [4] 11.6 µM | [9] 24.7 µM | [5] 13.7 µM | [6] 16.1 µM | [7] 14.2 µM | [8] 15.1 µM

CCc1nc(N)nc(N)c1-c1ccc(Cl)cc1
inactive: [2]
